Screening results: PubChem BioAssay, National Center for Advancing Translational Sciences (NCATS)
NPSR antag – antagonists of human neuropeptide S receptor cAMP signaling. AID 1461. 1% of 220,000 active. Potency, µM (doses to about 38.3 µM), most hits filed as inhibitors. CHO-NPSR cells, cAMP TR-FRET, antagonist mode. Q6W5P4; further: nearly all actives have a fitted effect of over 50% in size
TrxR1 substrate – substrates of rat thioredoxin reductase 1; O89049; purified TrxR1 substrate turnover, NADPH consumption readout; Potency, µM (series often up to 114 µM); 0.01% of 390,000 active; AID 588456; further: nearly all actives have a fitted effect of over 50% in size
Target sequence (O89049 whole entry, looked up): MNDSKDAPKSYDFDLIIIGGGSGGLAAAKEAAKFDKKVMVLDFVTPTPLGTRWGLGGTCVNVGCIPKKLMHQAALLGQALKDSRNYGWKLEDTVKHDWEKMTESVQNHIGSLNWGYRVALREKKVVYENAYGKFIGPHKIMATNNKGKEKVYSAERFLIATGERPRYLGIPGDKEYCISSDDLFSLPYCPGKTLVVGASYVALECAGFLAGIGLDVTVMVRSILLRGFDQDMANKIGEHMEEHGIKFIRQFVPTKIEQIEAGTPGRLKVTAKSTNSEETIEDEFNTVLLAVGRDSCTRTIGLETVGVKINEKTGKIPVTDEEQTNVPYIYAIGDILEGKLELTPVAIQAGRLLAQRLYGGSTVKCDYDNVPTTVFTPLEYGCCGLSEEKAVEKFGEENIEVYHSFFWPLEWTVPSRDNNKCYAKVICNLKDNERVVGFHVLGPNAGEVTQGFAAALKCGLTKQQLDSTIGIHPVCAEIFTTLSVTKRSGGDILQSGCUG
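Rat TrxR1, dispensed at 90 nM, was prereduced with 400 uM NADPH (final) for 5 min at ~22 deg C, then incubated with compound 15 min before 400 uM selenite. A first-read NADPH fluorescence drop versus no-compound background flagged substrates.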
TrxR1 inh – rat TrxR1 inhibition. O89049. recombinant rTrxR1, NADPH fluorescence consumption, selenite substrate. Potency, µM (highest dose often 114 µM), actives largely listed as inhibitors. 1% of 390,000 active. AID 588453; further: nearly all actives have a fitted effect of over 65% in size
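Rat TrxR1 (90 nM in the dispensed reagent) was pre-reduced with 400 uM NADPH for 5 min at room temperature, then incubated with compound for 15 min. After 400 uM selenite was added, NADPH fluorescence (Ex 340/Em 450 nm) was followed for 8 min.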
GALK inhibitor – inhibitors of human galactokinase. P51570. Purified GALK, Kinase-Glo residual ATP luminescence. Potency, µM (series often up to 57.5 µM), usual class: inhibitors. 0.007% of 270,000 active
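ATP-depletion format; final 35 uM ATP, 100 uM D-galactose, 5 nM enzyme; pH 8.0 HEPES/Mg2+ buffer; 60 min RT; luminescence read 10 min after detection reagent.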
Large screens that a line does not name were inactive; ! = a repeat was not active. Only some compounds are listed: those with a hit (about 1.2% of all), similar ones and a draw of the others. The call rests on the fitted dose curve; in most records, active means well fitted curve in the direction sought with a large enough effect; inconclusive means small, poorly fitted or top-dose-only effect, or another doubt; inactive means no such curve, though single readings can be large; an effect the other way counts as inactive or inconclusive.

CCN(CC)c1ccc(/C=C/c2ccc3ccccc3n2)cc1	none (no result: NPSR antag, GALK inhibitor)
CC(OC(=O)c1ccncc1)C(=O)Nc1cccc([N+](=O)[O-])c1 (stereo unspecified)	none
Cc1c([N+](=O)[O-])cnc2ccccc12	none (no result: NPSR antag, GALK inhibitor)
O=C(NNc1c2ccccc2nc2ccccc12)c1ccc(O)cc1	none
O=C1c2cc(Br)ccc2OC2C=CC=CC12 (stereo unspecified)	none (no result: NPSR antag, GALK inhibitor)
O=C(NCc1ccccc1Cl)c1ccc(CS(=O)(=O)c2ccc(Br)cc2)o1	none (no result: NPSR antag, GALK inhibitor)
O=C(Nc1ccc(C(=O)N2CCC(N3CCCC3)CC2)cc1)c1ccc(Br)o1	TrxR1 inh 56µM (no result: NPSR antag, GALK inhibitor)
C/C(=N\NC(=S)NCc1ccccc1)c1ccccc1	none
COc1ccc(CCN(C)C(=O)COC(=O)/C=C/c2ccc(C)o2)cc1OC	TrxR1 inh 15.8µM (no result: NPSR antag, GALK inhibitor)
Cc1ccc(NS(=O)(=O)c2cccc(C(=O)NCC3(N(C)C)CCCCC3)c2)cc1	NPSR antag 10µM
COc1ccc(-c2csc(-c3ccc(O)cc3)n2)cc1	TrxR1 inh 56.2µM
Cc1cc(SCC(=O)NC(=O)NCc2ccco2)nc2ccccc12	TrxR1 inh 71µM
O=C1CN(CC(=O)N2CCCCC2)c2ccccc2O1	TrxR1 inh 25.1µM
O=C(NC1CCCC1)C(c1ccc(F)cc1)N(Cc1ccc(Cl)cc1)C(=O)CCl (stereo unspecified)	TrxR1 inh inconclusive
N#CC(C#N)=Cc1cc2ccccc2nc1N1CCCCC1	TrxR1 inh 18µM
O=C(COC(=O)c1ccco1)NCc1ccc(Cl)cc1Cl	TrxR1 inh 79µM (no result: NPSR antag, GALK inhibitor)
CCN(CC)c1cc(NCCO)c([N+](=O)[O-])c2nonc12	none
CCOC(=O)c1cc(=O)n2nc(-c3ccccc3F)nc2s1	NPSR antag inconclusive, TrxR1 inh 11µM
COc1cc2nc(N3CCCCC3)nc(NC(C)C)c2cc1OC	none (no result: NPSR antag, GALK inhibitor)
NS(=O)(=O)c1cc(C(=O)OCC(=O)Nc2ccc(Cl)cc2[N+](=O)[O-])ccc1Cl	none
COc1ccc(C2NC(Cc3ccccc3)(C(=O)O)C3C(=O)N(c4ccccc4OC)C(=O)C23)cc1 (stereo unspecified)	TrxR1 inh 56.2µM
COc1ccc(C(C(=O)NC2CCCCC2)N(C(=O)CCl)c2ccc(Cl)cc2)cc1 (stereo unspecified)	TrxR1 inh inconclusive
Cc1ccc(-c2nnc(Sc3nc4ccccc4o3)c3ccccc23)cc1	NPSR antag inconclusive
Cc1ccc(/C=C/C(=O)N2CCc3ccccc32)o1	TrxR1 inh 3.16µM
CCC(C)NC(=O)c1nn(-c2ccc(C)cc2)c(=O)n(C)c1=O (stereo unspecified)	none (no result: NPSR antag, GALK inhibitor)
Cc1ccc(CNC(=O)c2ccc(CS(=O)(=O)Cc3ccc(C)cc3)o2)cc1	none (no result: NPSR antag, GALK inhibitor)
NC(=O)CSc1oc(-c2ccco2)nc1S(=O)(=O)c1ccccc1	TrxR1 inh 40µM (no result: NPSR antag)
COc1ccc2c(-c3ccccc3)cc(=O)[nH]c2c1	none
O=C(O)c1ccc(/C=C2\SC(=S)N(Nc3ccccc3)C2=O)cc1	TrxR1 inh 50µM
CCC(C(=O)Nc1ccccc1OC)n1c(C(=O)OC)cc2sc(Cl)cc21 (stereo unspecified)	none (no result: NPSR antag, GALK inhibitor)
C=C1C=CS(=O)(=O)N(Cc2ccccc2)C1	TrxR1 inh 35µM (no result: NPSR antag, GALK inhibitor)
Cc1c(C(=O)Nc2ccc(Br)cc2)cnn1C	none
Cc1ccc(Sc2cc(NCCCO)c([N+](=O)[O-])c3nonc23)cc1	TrxR1 inh 13µM
Clc1ccccc1CSc1nnc(-c2cccnc2)n1Cc1ccco1	TrxR1 inh 25µM
NS(=O)(=O)c1cc(C(=O)OCC(=O)Nc2ccccc2[N+](=O)[O-])ccc1Cl	none
O=C(/C=C/c1ccco1)NC(=S)Nc1nc(-c2ccc(Cl)cc2)cs1	NPSR antag 3.2µM
COc1cc(C(C#N)N2CCC(c3ccccc3)=N2)ccc1O (stereo unspecified)	TrxR1 inh 22.4µM
Cc1cc(C)n2c(=O)c3ccc(Cl)cc3nc2c1C#N	none
Cc1cc(C)nc(SCc2nnc(SCC(=O)NCc3ccco3)n2-c2ccccc2)n1	TrxR1 inh 50µM
Cc1c(C(=O)c2no[n+]([O-])c2C(=O)c2cnn(C)c2C)cnn1C	TrxR1 inh 1.3µM
CCOC(=O)/C=C1\CC(C(=O)OCC)Oc2c(OC)cccc21 (stereo unspecified)	TrxR1 inh 28µM! (no result: NPSR antag, GALK inhibitor)
CCn1c(C)nc([N+](=O)[O-])c1C(=O)O	none
N#CC[n+]1cccc(Br)c1	none (no result: NPSR antag, GALK inhibitor)
CCNc1nc(N2CCCN(C)CC2)nc2cc(OC)c(OC)cc12	none (no result: NPSR antag, GALK inhibitor)
COc1ccccc1C1=NC(c2ccccc2)CN1c1ccccc1 (stereo unspecified)	TrxR1 inh 22µM (no result: NPSR antag)
N#C/C(=C\c1ccccc1)C(=O)NNS(=O)(=O)c1cccc([N+](=O)[O-])c1	TrxR1 inh 10µM (no result: NPSR antag, GALK inhibitor)
COc1ccc2c([N+](=O)[O-])c(Cl)[nH]c2c1	TrxR1 inh 14µM
CCOc1ccccc1C1CC(=O)Nc2c1c(=O)n(C)c1ncnn21 (stereo unspecified)	none (no result: NPSR antag, GALK inhibitor)
CN(C)S(=O)(=O)c1cc(NC(=O)COC(=O)/C=C/c2ccco2)ccc1Cl	TrxR1 inh 3.5µM
CCN(CC)C(=O)COC(=O)c1cc(-c2ccco2)nc2ccccc12	TrxR1 inh inconclusive
COC(CN(C(=O)CCl)C(C(=O)NC1CCCC(C)C1C)c1ccc(C)cc1)OC (stereo unspecified)	TrxR1 inh 56µM
COc1ccccc1CNC(=O)CCCn1nc(C)c2sc3ccccc3c2c1=O	none (no result: NPSR antag, GALK inhibitor)
CCC(=O)OCCNc1cc(Sc2nccn2C)c2nonc2c1[N+](=O)[O-]	NPSR antag inconclusive, TrxR1 inh 0.28µM
CCn1cc(C(=O)N2CCN(c3ccccc3)CC2)c(=O)c2cc(S(=O)(=O)N(C)C3CCCCC3)ccc21	none (no result: NPSR antag, GALK inhibitor)
Cc1cc(=O)[nH]c2ccc(O)cc12	none (no result: NPSR antag, GALK inhibitor)
Fc1ccc(NC(=S)Nc2nccs2)cc1	TrxR1 inh 7.9µM
CC(NS(=O)(=O)c1ccc2c(c1)CCN2C(=O)CCCC(=O)O)c1ccccc1 (stereo unspecified)	none (no result: NPSR antag, GALK inhibitor)
Nc1cccc2nsnc12	none
COC(CN(C(=O)CCl)C(C(=O)NC1CCCCC1)c1ccc(Cl)cc1)OC (stereo unspecified)	TrxR1 inh 35µM
C/C(=N\Nc1ncc(Cl)cc1Cl)c1ccccn1	NPSR antag 1.3µM
Cc1[nH]c2ccccc2c1C(=O)CNc1ccc(Br)cc1	none (no result: NPSR antag, GALK inhibitor)
Cc1ccc(C)c(NC(=O)Nc2cc3c(cc2N2CCCCC2)n(C)c(=O)n3C)c1	none (no result: NPSR antag, GALK inhibitor)
CC(Oc1ccccc1)C(=O)N[C@@H]1C(=O)N2[C@@H]1SC(C)(C)[C@@H]2C(=O)OCc1ccccc1 (stereo partly specified)	TrxR1 inh 50µM (no result: NPSR antag, GALK inhibitor)
COc1cc2ncc(S(=O)(=O)c3ccccc3)c(N3CCCC(C)C3)c2cc1OC (stereo unspecified)	none (no result: NPSR antag, GALK inhibitor)
Cc1nc([N+](=O)[O-])c(Br)n1CC(=O)c1cccc([N+](=O)[O-])c1	TrxR1 inh 7.08µM
O=C1C=CC(=Nc2ccc3c(c2)Cc2cc(F)ccc2-3)O1	TrxR1 inh 3.16µM (no result: NPSR antag, GALK inhibitor)
CCN(CC)c1ccc(C=Nc2ccccc2)c(O)c1	none
Cc1csc(Sc2ccc(C(=O)OCC(=O)Nc3ccc(OC(F)(F)F)cc3)cc2[N+](=O)[O-])n1	none
